# Bioassay records as filed in PubChem.
# A selection: hits, their analogues and other compounds. The true share with any hit is near 7.2%.
# AHR act – human AHR activation. AHR-responsive luciferase reporter cells, luminescence. activation, % at 5 µM. actives 2.5% (n = 320,000). AID 2796; in the data active = activation above about 47%;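 note: 0% = vehicle wells and 100% = reference agonist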
# VLA-4 inh – inhibition in a human VLA-4 binding assay. P13612. VLA-4 expressing cells, ligand binding flow cytometry. inhibition, % (about 7 µM as worked out from the volumes in the protocol). actives 0.2% (n = 330,000). AID 2557; in the data active = inhibition above about 50%
# Efflux pump mplx – inhibitors of Candida antifungal efflux pumps expressed in yeast | S. cerevisiae Candida pump triplex, Nile Red efflux | inhibition, % at 10 µM | actives 0.44% (n = 330,000) | AID 485275;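 active = plate passing quality check with inhibition over a set limit, or well fluorescence over plate mean plus 4 SD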;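 note: Nile Red retained in pooled yeast measured as flow cytometry median fluorescence; 0% = buffer negative control and 100% = Enniatin B positive control; higher means more Nile Red kept so more efflux inhibition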
# Bfl-1 A1 inh – inhibitors of the anti-apoptotic protein A1, read as caspase activation | caspase activation, % (no concentration beside the values) | MEF A1-2A-BIM cells, Caspase-Glo 3/7 luminescence, 3 h; percent of clofoctol response, vehicle zero | actives 0.066% (n = 330,000);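 active = over half of replicate activation scores above 10%, or exactly half above 10 with the replicate mean above 10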
# ALR H2O2 inh – blocks human ALR sulfhydryl oxidase activity; P55789; purified ALR, DTT oxidation, H2O2 HRP-luminol luminescence; inhibition, % (concentration not given with the values); actives 3.8% (n = 290,000); AID 485317;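 active = mean replicate inhibition above about 79%, with every replicate also reaching it, limit read from the data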
# Target sequence (P55789 whole entry, looked up): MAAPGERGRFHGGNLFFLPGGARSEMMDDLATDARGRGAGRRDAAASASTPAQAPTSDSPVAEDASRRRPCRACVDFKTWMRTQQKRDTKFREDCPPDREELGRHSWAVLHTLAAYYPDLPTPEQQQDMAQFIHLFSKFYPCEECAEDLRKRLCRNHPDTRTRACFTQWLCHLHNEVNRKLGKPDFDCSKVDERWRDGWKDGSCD
# Mot1-301 SUMO – inhibitors of SUMOylation pathway: yeast Mot1-301 growth rescue; S. cerevisiae Mot1-301 growth rescue, ATP luminescence, 38.5C; percent above DMSO median, 100 means doubled; growth rescue, % at 18.8 µM; actives 1% (n = 320,000); AID 2716;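 active = every valid replicate shows activation above 250% relative to neutral control wells; inactive = the rest, any valid replicate at or below 250%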;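 note: OY570 slx delta 5 strain wells were the positive control but not used for scaling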
# * hit, by the source's call; x = no result given.
SMILES,AHR act,VLA-4 inh,Efflux pump mplx,Bfl-1 A1 inh,ALR H2O2 inh,Mot1-301 SUMO
COc1cccc2sc3ccc(NCc4ccc5c(c4)OCO5)cc3c(=O)c12,21,-41,0,-1,92*,113
O=C(Nc1ccc(/C=C/c2nc3ccccc3o2)cc1)c1c(F)cccc1F,49*,9,0,-2,3,-7
COc1ccccc1-c1nn2c(=O)cc(C)nc2s1,62*,0,0,0,-4,-8
COc1ccc(-n2c(=S)[nH]c3cc(C(=O)NC4CCCCC4)ccc3c2=O)c(OC)c1,0,12,0,-1,91*,-13
Cc1ccc(N2CCN(S(=O)(=O)c3ccc4c(c3)NC(=O)C(C)C(=O)N4)CC2C)cc1 (stereo not drawn),0,-9,0,0,97*,18
CCN(CC)c1ccc(CNc2ccc3c(c2)ncn3CC)cc1,6,6,0,0,98*,7
O=C1N/C(=N/O)S/C1=C\c1ccccc1-n1cccn1,2,2,0,1,93*,-20
CCCCNC(=O)CCN1N=C(c2ccccc2)CCC1=O,-5,2,0,0,-8,14
NC(=O)C1CCN(C(=O)C2c3ccccc3C(=O)N3CCc4ccccc4C23)CC1 (stereo not drawn),61*,-3,0,1,-2,8
O=C(NNC1=C(C(=O)C(F)(F)F)CCC1)c1ccccc1O,17,15,0,-2,87*,-22
COC(=O)[C@]1(CC(C)C)N[C@H](c2ccc(-c3ccc(F)cc3)c(OC)c2)[C@@H]2C(=O)N(C)C(=O)[C@@H]21,3,-2,0,1,5,0
CCCOc1ccc(-c2nc(=S)[nH][nH]2)cc1,8,4,0,0,99*,-5
COc1cccc(-c2nc(CS(=O)CC(=O)O)c(C)o2)c1 (stereo not drawn),-2,-19,0,0,99*,5
O=C1NC(=O)/C(=C\c2ccccc2OCc2ccc([N+](=O)[O-])cc2)N1,72*,5,0,0,-14,-15
CCc1ccc(NC(=O)CCC(=O)N2CCSc3ccccc32)cc1,69*,-17,0,-2,-6,-2
Cc1cc(C(=O)Nc2sc3c(c2C#N)CCCC3)no1,7,13,0,-2,97*,15
Cc1cc(C)cc(NC(=O)N(CCC#N)Cc2cccs2)c1,2,3,0,0,-2,-5
O=C(CCSc1ccccc1)NCCSCc1ccco1,-1,5,0,2,x,-4
Cc1ccc(S(=O)(=O)N2CCN(C(C)C(=O)NCC(C)c3ccccc3)CC2)cc1 (stereo not drawn),-1,-5,0,1,-8,-5
Cc1cc(C2=NNC(=NC3CC3)SC2)c(C)n1-c1c(C)n(C)n(-c2ccccc2)c1=O,6,-3,0,-2,6,-1
C/C(=N\NC(=O)Nc1ccccc1)c1ccc2ccccc2c1,70*,-2,-1,0,-15,14
Cc1noc(C)c1COc1ccc(C(=O)NCCc2ccc(S(N)(=O)=O)cc2)cc1,0,-2,0,2,x,-2
C=CCC1=C/C(=C\c2c(N)n3nc(CC(=O)N4CCCC4)sc3nc2=O)C=C(OC)C1=O,2,-13,0,0,50,12
COC(=O)c1ccc(NC(=O)CN2CCN(c3ccccn3)CC2)cc1,3,4,0,0,12,-2
COc1cc(C(C)=O)ccc1OCC(=O)N1CCc2ccccc2C1,5,3,0,0,3,-7
SMILES,AHR act,VLA-4 inh,Efflux pump mplx,Bfl-1 A1 inh,ALR H2O2 inh,Mot1-301 SUMO
COc1ccccc1NC(=O)c1ccc2nsnc2c1,56*,10,0,-6,0,-1
Cn1c(Cc2nc3ccccc3n2C)nc2ccccc21,7,16,0,1,6,19
Cn1c(CNc2ccc(F)cc2)nc2ccccc21,x,-3,0,-12,85*,-8
C[C@H](NS(=O)(=O)OCC(Cl)(Cl)Cl)C1CC1c1ccccc1 (stereo partly drawn),4,43,0,1,6,71
CC(C(=O)Nc1ccc(O)cc1C(=O)O)N1C(=O)/C(=C\c2cccs2)SC1=S (stereo not drawn),3,-8,0,0,87*,8
Nc1ccccc1OCCOCCOCCOc1ccccc1N,6,-1,0,0,97*,-1
O=C(CNC(=O)c1ccco1)NCC(c1ccco1)N1CCCCC1 (stereo not drawn),0,-6,0,1,-4,9
COCCCNC(=S)N1CCC(C(=O)c2ccc(Cl)cc2)CC1,1,7,0,1,x,7
CCCCn1c(N)c(N(CC(C)C)C(=O)c2cc3c(s2)CCC3)c(=O)[nH]c1=O,-1,-1,0,0,x,2
Cc1[nH]c2ccc3ccccc3c2c(=O)c1C/C=C/Cl,47*,12,0,-1,x,1
COc1cccc(/C=N/Nc2nc(Nc3ccc([N+](=O)[O-])cc3)nc(N3CCCC3)n2)c1O,47*,-3,0,-1,-12,4
O=C(O)c1ccccc1-c1c2cc(I)c(=O)c(I)c-2oc2c(I)c(O)c(I)cc12,-2,8,0,0,82*,-12
O=c1ccc2cc3c([nH]c4ccc(Br)cc43)oc-2c1O,38,-256,0,0,99*,-20
CC(C)CN(CC(C)C)c1nnc(N)s1,8,-15,1,1,99*,3
C=CC#CC1(O)CC(C)[N+](C)(C)CC1C (stereo not drawn),2,23,0,2,-1,-2
CC(C)NC(=O)c1nn2c(C(F)(F)F)cc(-c3ccco3)nc2c1Cl,0,13,0,1,86*,-3
COc1ccccc1C(=O)NC(CCSC)C(=O)NNC(=O)c1ccccc1O (stereo not drawn),28,0,0,0,8,1
O=C1CCN(S(=O)(=O)c2ccc(Cl)cc2)CCN1,0,5,0,1,6,-20
NC(=S)N/N=C\c1c(OCc2ccccc2Cl)ccc2ccccc12,70*,3,0,0,x,-13
COc1ccccc1CN1C(=NC(=O)C2CCCCC2)SC2CS(=O)(=O)CC21 (stereo not drawn),-1,-97,0,0,4,4
Cc1ccc2c(c1)N(C(=O)CCC(=O)N1CCC(C(N)=O)CC1)CCO2,-2,-29,0,2,-6,-4
c1ccc2c(Nc3ccc(N4CCOCC4)cc3)nc(N3CCOCC3)nc2c1,72*,-11,0,0,92*,-7
COC(=O)c1cc(N2C(=O)C3C(C2=O)C2(C)C=CC3(C)O2)ccc1Cl (stereo not drawn),1,41,0,2,16,425*
COC(=O)CC1SC(=O)NC1=Nc1ccc(OC)cc1 (stereo not drawn),0,-1,0,0,-7,13
Cn1c(O)c(C2=c3ccccc3=NC2=O)sc1=Nc1ccc(Cl)cc1,56*,10,0,0,7,-27
